# Only some compounds are listed: those with a hit (about 5.7% of all), similar ones and a draw of the others.
# GRIN3A LBD mod – NR3A (human) ligand-binding domain modulation. Tm shift relative to glycine control, % at 25 µM. actives 2.5% (n = 340,000). NR3A LBD differential scanning fluorimetry, Tm shift; 0% = protein alone, 100% = glycine-bound protein;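 active = melting temperature shift of at least 10% of the positive control shift, at one fixed dose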
# Myeloid diff 2 – compounds promoting myeloid differentiation; actives 1% (n = 360,000); ER-HoxA9 myeloid progenitors, lysozyme-GFP differentiation, flow cytometry; calls only at 10 µM; AID 624256;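 active = normalized GFP-positive differentiation at or above the plate's own cutoff, the solvent-only control mean plus 3 SD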;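 also: cells exposed to compound for four days before flow analysis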
# rCAG RNA binder – r(CAG) repeat RNA binding | TO-PRO-1 dye displacement fluorescence | inhibition, % at 3 µM | actives 1.3% (n = 370,000) | AID 651821;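 active = inhibition above the plate cutoff, the mean of all test compounds on that plate plus 3 SD, cut at about 35% in these data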;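 also: higher means more dye released from RNA so lower well fluorescence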
# FAS-TE inh – FAS thioesterase (human) inhibition | P49327 | recombinant FAS-TE, OMFH fluorogenic substrate, fluorescence endpoint | inhibition, % at 15 µM | actives 0.67% (n = 360,000);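 active = compounds whose normalised, plate-corrected inhibition of enzyme fluorescence in the single-dose primary screen is 50% or more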
# MPTP inh – blocks calcium-induced mitochondrial swelling | AID 602449 | inhibition, % at 10 µM | isolated mouse mitochondria, Ca2+ swelling absorbance, 30 min | actives 1.4% (n = 360,000);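 active = inhibition of 50% or more, scaled per plate between neutral and stimulator controls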
# Myeloid diff – promotes myeloid progenitor differentiation; shares compounds with Myeloid diff 2; ER-HoxA9 myeloid progenitors, GFP/Mac1 double-positive flow; calls only; actives 2% (n = 2,300); AID 651706;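 active = share of green or green-and-red cells above 9 and 9% in run 1 or 4 and 3% in run 2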
# GFP autofluor – compound fluorescence in myeloid differentiation counter-screen; shares compounds with Myeloid diff 2; ER-HoxA9 myeloid progenitors, no estrogen, GFP autofluorescence flow cytometry; vehicle wells 0%, positive control 100%; fluorescence response, % (concentration not given with the values); actives 7.4% (n = 2,300); AID 651707;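 active = over 5% cells positive for green fluorescent reporter, or over 2% positive for both it and APC stain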
# A number is an active result; - = inactive; . = no result shown; + = active, no number.
SMILES,GRIN3A LBD mod,Myeloid diff 2,rCAG RNA binder,FAS-TE inh,MPTP inh,Myeloid diff,GFP autofluor
CN1CCN(c2ccc(-c3cc(NC=O)c4ncc(-c5ccc(F)c(Cl)c5)n4c3)cc2)CC1,.,+,-,-,-,-,-
O=C(NCc1cccnc1)C1Cc2c(-c3ccc(Cl)cc3)ccnc2O1 (centres undefined),.,+,-,-,-,-,-
O=S(=O)(NCc1ccco1)c1ccc2c(c1)Cc1ccccc1-2,-,-,-,-,-,-,-
O=C(CSc1nnc(-c2ccccn2)n1-c1ccccc1)Nc1cccc2ccccc12,.,.,-,.,.,.,.
CCN(C(=O)CN1CCCc2cc(C)ccc21)c1c(N)n(Cc2ccccc2)c(=O)[nH]c1=O,-,-,-,-,-,-,-
C=CCOc1cccc(C2C(C(=O)c3ccco3)=C(O)C(=O)N2Cc2cccnc2)c1 (centres undefined),-,-,-,-,-,.,.
CC1(C)CC(=O)N(CC(=O)N2CCN(c3cccc(C(F)(F)F)c3)CC2)c2ccccc2S1(=O)=O,.,.,-,.,.,.,.
CC(=O)c1ccc(-c2cnc3c(NC=O)cc(-c4ccccc4Oc4ccccc4)cn23)cc1,.,-,-,-,-,-,-
CCOc1ccccc1NC(=O)C(OC(=O)c1ccc(NC(=O)CC#N)cc1)c1ccccc1 (centres undefined),-,+,-,-,-,-,5.3
Cn1cc(CN(CCCN2CCOCC2)C(=S)Nc2cccc(Cl)c2)c2ccccc21,-,+,-,-,-,-,-
OC1(c2ccccc2F)CCN(Cc2nnnn2Cc2ccc(F)cc2)CC1,-,+,-,-,-,-,-
c1ccc(OCCSc2nnc3sc4ccccc4n23)cc1,-,-,-,-,-,-,-
CC(=O)N1c2ccc(S(=O)(=O)NCCc3ccccc3)cc2CC1C (centres undefined),-,-,-,-,-,.,.
CCCCC#Cc1ccccc1CC(=O)Nc1ccccc1,-,-,-,-,-,.,.
COc1ccc(CN2CC[C@H]3C=CC[C@@H](C(=O)Nc4ccc(Cl)c(C(F)(F)F)c4)[C@H]3C2=O)cc1OC,-,-,-,-,-,-,-
CCCCCn1nc(-c2ccccc2)c2nc3ccccc3nc21,-,+,-,-,-,-,82
NNC(=O)COc1ccc(-c2nccc(-c3ccc(F)cc3)n2)cc1,-,-,-,-,-,-,-
Cn1nc(-c2ccc(C(=O)Nc3ccc(F)cc3)cc2)c2ccccc2c1=O,-,-,.,-,-,.,.
COc1cc(/C=N/NC(=O)Cc2ccccc2)cc([N+](=O)[O-])c1O,-,-,-,-,-,.,.
Cc1cc(Nc2ccccc2)c2c([N+](=O)[O-])ccc(C)c2n1,-,-,-,-,-,-,-
CN1CCN(c2ccc(S(=O)(=O)N3CCCCC3)cc2NC(=O)/C=C/c2ccc(Cl)c([N+](=O)[O-])c2)CC1,-,-,-,-,-,.,.
NNC(=O)c1ccc(COc2ccc3ccccc3c2)o1,-,+,-,-,-,-,-
CC1CCN(c2nc(CN3CCCCC3)nc3scc(-c4ccccc4)c23)CC1,-,-,-,-,-,-,-
CC1CCN(C(=O)CNS(=O)(=O)c2ccc(Br)s2)CC1,-,-,-,-,-,.,.
CC(=O)N1c2ccc(S(=O)(=O)NCc3ccco3)cc2CC1C (centres undefined),-,+,-,-,-,-,-
SMILES,GRIN3A LBD mod,Myeloid diff 2,rCAG RNA binder,FAS-TE inh,MPTP inh,Myeloid diff,GFP autofluor
CC(=O)Nc1ccc2c(c1Br)Cc1ccccc1-2,-,-,-,-,-,.,.
CCCCN1C(=O)c2ccc(C(=O)NC3(C)CCS(=O)(=O)C3)cc2C1=O (centres undefined),-,+,-,-,-,-,-
c1cc(SC2CCCCC2)cc(-c2nc3cnccn3c2NC2CCCCC2)c1,-,-,-,-,-,-,-
Cc1c(NC(=O)C2CCCN2S(=O)(=O)c2cccc3nsnc23)cccc1C(=O)O (centres undefined),-,+,-,-,-,-,-
Cc1cccc(C)c1NC(=O)C1(C)CSCC(=O)N1CCOc1ccccc1 (centres undefined),.,-,-,.,-,-,-
N#Cc1c(-c2ccccc2)cc(-c2ccccc2)nc1SCc1nnc(-c2ccccc2)o1,-,-,-,-,-,.,.
O=C(CCN1C(=O)C2C3C=CC(C4CC34)C2C1=O)Nc1ccc(Cl)cc1O (centres undefined),-,+,-,-,-,-,-
CN(C)S(=O)(=O)c1ccc(C(=O)NNc2nc(-c3ccccc3)c3cc(Br)ccc3n2)cc1,-,-,-,-,-,.,.
